Only a selection was taken, and hits are over-represented in it overall.
IDE exosite inh: exo-site inhibitors of human insulin-degrading enzyme; hit rate 6.3% among 17,000; purified IDE, FL-6b probe fluorescence polarization; stronger effect = lower value; z-score at 20 µM;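 active means z-score of -3 or lower, meaning strong loss of probe binding signal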;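 further: His-tagged human IDE residues 42-1019 made in E. coli with 30 nM FL-6b probe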
Target sequence (P14735 42-1019 limits assumed): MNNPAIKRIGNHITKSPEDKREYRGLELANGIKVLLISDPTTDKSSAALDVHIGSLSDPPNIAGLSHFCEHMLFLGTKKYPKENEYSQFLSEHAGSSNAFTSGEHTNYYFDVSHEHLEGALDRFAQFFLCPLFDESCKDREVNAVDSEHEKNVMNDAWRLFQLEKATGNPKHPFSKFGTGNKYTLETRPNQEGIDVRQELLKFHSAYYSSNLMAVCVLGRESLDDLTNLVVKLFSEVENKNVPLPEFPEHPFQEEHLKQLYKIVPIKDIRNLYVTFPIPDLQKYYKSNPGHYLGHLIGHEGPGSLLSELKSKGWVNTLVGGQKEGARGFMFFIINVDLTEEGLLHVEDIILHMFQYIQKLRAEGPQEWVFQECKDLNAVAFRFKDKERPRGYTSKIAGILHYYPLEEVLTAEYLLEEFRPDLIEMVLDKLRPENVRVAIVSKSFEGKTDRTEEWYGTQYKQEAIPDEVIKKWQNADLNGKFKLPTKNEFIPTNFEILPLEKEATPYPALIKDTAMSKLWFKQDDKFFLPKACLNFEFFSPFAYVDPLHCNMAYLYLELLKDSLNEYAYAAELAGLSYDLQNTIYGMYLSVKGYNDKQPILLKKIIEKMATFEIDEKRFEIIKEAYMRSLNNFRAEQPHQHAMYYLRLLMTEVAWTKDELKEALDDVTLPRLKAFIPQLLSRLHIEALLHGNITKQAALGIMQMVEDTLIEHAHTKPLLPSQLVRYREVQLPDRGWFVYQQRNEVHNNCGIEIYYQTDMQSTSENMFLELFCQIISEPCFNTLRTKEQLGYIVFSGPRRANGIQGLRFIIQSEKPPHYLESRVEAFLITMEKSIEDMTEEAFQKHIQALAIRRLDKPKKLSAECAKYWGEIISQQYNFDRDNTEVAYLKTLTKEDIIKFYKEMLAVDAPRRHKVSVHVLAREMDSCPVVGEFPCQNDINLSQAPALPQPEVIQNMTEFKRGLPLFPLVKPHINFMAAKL
Of the large screens only hits and unclear results are named; the others gave an inactive call.

O=C(C[C@@H]1C[C@H]2c3cc(NS(=O)(=O)c4ccc(F)cc4)ccc3O[C@H]2[C@@H](CO)O1)NCCN1CCCCC1	none
Cc1ccccc1-c1ccc([C@H]2[C@@H](CO)N3CCCCN(Cc4cccnc4)C[C@H]23)cc1	IDE exosite inh -11
CS(=O)(=O)N1CC(=O)N2[C@H](CO)[C@@H](c3ccc(C#Cc4cccc(F)c4)cc3)[C@H]2C1	none
N#C[C@H]1[C@H](c2ccc(C#Cc3cccc(F)c3)cc2)[C@H](CO)N1C(=O)C1CCCC1	none
COc1ccc2c3c(n(C)c2c1)[C@H](CO)N(Cc1ccccc1Cl)CC31CCN(C(=O)CC2CC2)CC1	IDE exosite inh -4.1
Cc1cccc(-c2ccc([C@H]3[C@@H](CO)N4CCCCN(C(=O)c5cccnc5)C[C@H]34)cc2)c1	IDE exosite inh -17
O=S(=O)(c1ccc(F)cc1)N1CCCCN2[C@H](C1)[C@H](c1ccc(-c3ccccc3)cc1)[C@@H]2CO	none
O=C(NC1CCCCC1)N1CC(=O)N2[C@@H](CO)[C@H](c3ccc(-c4ccncc4)cc3)[C@@H]2C1	none
N#Cc1ccc(-c2ccc(C3[C@@H]4CN(Cc5ccccc5F)C[C@H]3N4)cc2)cc1 (stereo not given in full)	none
COc1ccc(NC(=O)N2CC(=O)N3[C@H](CO)[C@H](c4ccc(/C=C/c5ccccc5)cc4)[C@@H]3C2)cc1	none
CCCC#Cc1ccc([C@@H]2[C@@H](CO)N3C(=O)CN(C(=O)Cc4cccnc4)C[C@@H]23)cc1	none
CCS(=O)(=O)N1CC(=O)N2[C@H](CO)[C@@H](c3ccc(C#CC4CCCCC4)cc3)[C@@H]2C1	none
Cc1ccccc1S(=O)(=O)N1CC(=O)N2[C@H](CO)[C@@H](c3ccc(C#CCN(C)C)cc3)[C@H]2C1	none
COc1cccc(S(=O)(=O)N2CCCCN3[C@H](CO)[C@H](c4ccc(-c5ccncc5)cc4)[C@@H]3C2)c1	none
COc1ccc(-c2ccc([C@H]3[C@H](CO)N4C(=O)CN(C(=O)Cc5ccccn5)C[C@@H]34)cc2)cc1	none
CC(C)NC(=O)N1CCCCN2[C@H](CO)[C@@H](c3ccc(C#Cc4ccccc4)cc3)[C@@H]2C1	IDE exosite inh -7.5
CCS(=O)(=O)N1CCCCN2[C@H](C1)[C@H](c1ccc(-c3ccccc3F)cc1)[C@@H]2CO	none
COc1ccc(NC(=O)N[C@@H]2CC[C@H](CCNC(=O)CN3CCOCC3)O[C@@H]2CO)cc1	none
CCC(=O)N1[C@H](CO)[C@H](c2ccc(-c3ccccc3)cc2)[C@H]1CNC(=O)C1CC1	none
Cc1ccccc1-c1ccc([C@H]2[C@H]3CN(C(=O)Nc4ccc(F)cc4)CC(=O)N3[C@H]2CO)cc1	IDE exosite inh -7
COc1cccc(C#Cc2ccc([C@@H]3[C@H](CO)N4C(=O)CN(C(=O)Cc5ccccc5)C[C@@H]34)cc2)c1	none
COc1ccc(S(=O)(=O)N2CCCCN3[C@H](CO)[C@@H](c4ccc(C#CCC(C)C)cc4)[C@@H]3C2)cc1	none
CC=Cc1ccc2n(c1=O)C[C@@H]1[C@@H](CO)[C@H](C(=O)NCCc3cn(C)cn3)[C@H]2N1C(=O)C1CCC1 (mixture of isomers)	none
COc1ccc(NC(=O)N(C)C[C@@H]2OCc3ccccc3-c3ccccc3C(=O)N([C@H](C)CO)C[C@@H]2C)c(OC)c1	none
O=C(Nc1cccc(F)c1)N1CC(=O)N2[C@@H](CO)[C@H](c3ccc(-c4ccc(F)cc4)cc3)[C@@H]2C1	none
C[C@@H]1CCCCO[C@@H](CN(C)C(=O)c2ccncc2)[C@@H](C)CN([C@@H](C)CO)C(=O)c2cc(NS(=O)(=O)c3cccs3)ccc2O1	none
COc1ccc(S(=O)(=O)Nc2ccc3c(c2)[C@@H]2C[C@H](CC(=O)N(C)C)O[C@@H](CO)[C@@H]2O3)cc1	none
CC(C)C#Cc1ccc([C@@H]2[C@H](CO)N3CCCCN(C(=O)Nc4ccccc4)C[C@@H]23)cc1	none
C/C=C/c1ccc([C@@H]2[C@@H](CO)N3C(=O)CN(C(=O)Nc4ccc(OC)cc4)C[C@@H]23)cc1	none
O=C(NC1CCCC1)N1CC(=O)N2[C@@H](CO)[C@H](c3ccc(-c4ccc(F)cc4)cc3)[C@@H]2C1	none
OC[C@@H]1[C@@H](c2ccc(-c3ccc(F)cc3)cc2)[C@H]2CN(Cc3ccncc3)CCCCN12	none
COc1ccccc1-c1ccc([C@H]2[C@@H](C#N)N(C(=O)CN(C)C)[C@H]2CO)cc1	IDE exosite inh -3.7
CCNC(=O)[C@H]1[C@H](CO)[C@H]2Cn3c(cccc3=O)[C@@H]1N2C(=O)Nc1cc(F)ccc1F	none
N#C[C@H]1[C@@H](c2ccccc2C2=CCCCC2)[C@@H](CO)N1S(=O)(=O)c1ccccc1	none
C[C@H](CO)N1C[C@H](C)[C@H](CN(C)C(=O)NC2CCCCC2)OCc2ccccc2-c2c(n(C)c3ccccc23)C1=O	none
CO[C@H](CN(C)C(=O)c1ccc2c(c1)OCO2)[C@@H](C)CN([C@H](C)CO)S(=O)(=O)c1ccc(Cl)cc1	none
COc1cccc(-c2ccc([C@@H]3[C@@H](C#N)N(C(=O)Cc4ccccc4)[C@H]3CO)cc2)c1	none
CCCC#Cc1ccc([C@@H]2[C@@H](CO)N(C(=O)C3CCCC3)[C@H]2C#N)cc1	none
CC(C)NC(=O)Nc1ccc2c(c1)C(=O)N(C)[C@H]1CC[C@H](CC(=O)NCc3ccc(F)cc3)O[C@@H]1CO2	none
Cc1cccc(-c2ccc([C@H]3[C@@H](CO)N4CCCCN(C(=O)c5ccncc5)C[C@@H]34)cc2)c1	none
CC(C)N(C[C@@H]1N[C@@H](CO)[C@H]1c1ccccc1)C(=O)CN1CCOCC1	none
COCCNC(=O)C[C@@H]1CC[C@H]2[C@@H](COC[C@@H](O)CN2C(=O)c2cc(Cl)cc(Cl)c2)O1	none
Cc1ccc(-c2ccc([C@H]3[C@@H](CO)N4C(=O)CN(C(=O)CN5CCOCC5)C[C@@H]34)cc2)cc1	none
CCCC#Cc1ccc([C@H]2[C@@H](CO)N3C(=O)CN(C(=O)CN4CCOCC4)C[C@@H]23)cc1	none
CCCC#Cc1ccc([C@H]2[C@@H](CO)N3C(=O)CN(C(=O)Cc4cccnc4)C[C@H]23)cc1	none
COc1ccccc1-c1ccc(C2[C@H]3CNC[C@@H]2N3Cc2cc(-c3ccccc3)on2)cc1 (stereo not given in full)	none
O=C(Cc1ccccn1)N1CC(=O)N2[C@H](CO)[C@@H](c3ccc(C#CC4CC4)cc3)[C@@H]2C1	none
CN(C)CC(=O)N1[C@H](C#N)[C@@H](c2ccc(-c3ccccc3F)cc2)[C@@H]1CO	none
CC(C)NC(=O)N1CCCCN2[C@H](C1)[C@H](c1ccc(C#Cc3ccccc3)cc1)[C@@H]2CO	IDE exosite inh -12.5
O=C(C1CCOCC1)N1CC(=O)N2[C@@H](CO)[C@@H](c3ccc(-c4ccccc4F)cc3)[C@@H]2C1	none
COc1cccc(-c2ccc([C@@H]3[C@@H](C#N)N(C(=O)c4ccccn4)[C@@H]3CO)cc2)c1	IDE exosite inh -5
O=C(c1cccnc1)N1CC2(C1)[C@@H](c1ccccc1)[C@@H](CO)N2C(=O)CC1CC1	none
CO[C@H](CN(C)Cc1ccc(-c2ccccn2)cc1)[C@@H](C)CN(C(=O)Nc1ccc(F)cc1)[C@H](C)CO	none
C[C@H]1CN([C@@H](C)CO)C(=O)CCCn2cc(nn2)CO[C@@H]1CN(C)C(=O)Nc1cccc(C(F)(F)F)c1	none
CO[C@H]1CN(C)C(=O)c2cc(NC(=O)c3ccc(Oc4ccccc4)cc3)ccc2OC[C@H](C)NC[C@@H]1C	none
O=S(=O)(c1ccccc1)N1CCCCN2[C@H](CO)[C@H](c3ccc(C#Cc4ccccn4)cc3)[C@H]2C1	IDE exosite inh -3.2
C/C=C/c1ccc([C@@H]2[C@H](CO)N(C(=O)C3CCCC3)C23CN(S(C)(=O)=O)C3)cc1	none
N#C[C@H]1N[C@H](CO)[C@H]1c1ccc(-c2ccccc2F)cc1	none
CCC(=O)N1CC(=O)N2[C@@H](CO)[C@H](c3ccc(C#Cc4cccc(OC)c4)cc3)[C@@H]2C1	IDE exosite inh -9.1
CCCC#Cc1ccc([C@@H]2[C@H]3CN(C(=O)c4ccccc4)CC(=O)N3[C@H]2CO)cc1	none
Cc1cccc(-c2ccc([C@H]3[C@@H](CO)N4CCCCN(C(=O)c5cccnc5)C[C@@H]34)cc2)c1	none

Compound activity from PubChem.
